# Reference: PubChem BioAssay (NCATS)
# Inconclusive results are not listed. Activity calls are given as the source filed them. Unless noted, calls come from the whole dose curve; as a rule, active = well fitted curve in the direction sought with a large enough effect; inconclusive = small, poorly fitted or top-dose-only effect, or another doubt; inactive = no such curve, though single readings can be large; an effect the other way counts as inactive or inconclusive.
# Assays:
# [1] = target: DNA repair nuclease/redox regulator APEX1 (Homo sapiens) (UniProt P27695); assay: qHTS Validation Assay for Inhibitors of the Human Apurinic/apyrimidinic Endonuclease 1 (APE1) (AID 1705;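 note: TAMRA fluorescence gain over two minutes as APE1 cuts a quenched THF abasic duplex; % is set by controls: 0 for no effect and ±100 for the full control effect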)
# Procedure, shortened: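 Read-out: TAMRA fluorescence (525 nm ex, 598 nm em) from cleavage of a quenched THF abasic-site duplex, 50 nM final; activity taken as intensity change between third and first of three reads 60 s apart.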
# [2] = Counterscreen for APE1 Inhibitors: Fluorescent Dye Displacement Validation Assay (AID 1707);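 note: plate controls were ThO with dsDNA and no compound for no effect and ThO without dsDNA for full effect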
# Procedure, shortened: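 Reaction mixture of 250 nM Thiazole Orange and 50 nM double-stranded abasic-site DNA was dispensed, compounds were pin-transferred, and fluorescence was read at endpoint (480 nm ex, 540 nm em). Reduced fluorescence indicated dye displacement by DNA binding.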
# [3] = qHTS for differential inhibitors of proliferation of Plasmodium falciparum line 7G8 (AID 1815);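 note: potency is the fitted concentration of half-maximal effect; parasite growth measured after three days of incubation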
# [4] = qHTS for differential inhibitors of proliferation of Plasmodium falciparum line GB4 (AID 1816); settings: Potency: Plasmodium falciparum GB4 proliferation inhibition;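 note: potency is the fitted concentration of half-maximal effect; parasite growth measured after 72 h incubation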
# [5] = qHTS for differential inhibitors of proliferation of Plasmodium falciparum line 3D7 (AID 1876); note: potency is the fitted concentration of half-maximal effect
# [6] = qHTS for differential inhibitors of proliferation of Plasmodium falciparum line D10 (AID 1877);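 note: potency is the fitted concentration of half-maximal effect; parasites grown with compound for 72 h before DNA staining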
# [7] = qHTS for differential inhibitors of proliferation of Plasmodium falciparum line Dd2 (AID 1882); settings: Potency: Plasmodium falciparum Dd2 proliferation inhibition; note: potency is the fitted concentration of half-maximal effect; nearly all actives have a fitted effect of over 65% in size
# Procedure, shortened: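 SYBR Green DNA fluorescence (ex 485, em 535 nm) after overnight lysis quantifies parasite growth; compound exposure lasted 72 h at 37 C on infected red cells at 2.5% hematocrit, 0.3% parasitemia (final). Artemisinin 0.29 uM and vehicle wells define normalization.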
# [8] = qHTS for differential inhibitors of proliferation of Plasmodium falciparum line W2 (AID 1883); settings: Potency: Plasmodium falciparum W2 proliferation inhibition;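 note: potency is the fitted concentration of half-maximal effect; parasites grown with compound for 72 h before lysis and staining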
# [9] = qHTS for differential inhibitors of proliferation of Plasmodium falciparum line HB3 (AID 1886); settings: Potency: Plasmodium falciparum HB3 proliferation inhibition;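 note: potency is the fitted concentration of half-maximal effect; parasites grown with compound for 72 h before SYBR Green readout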
# [10] = target: Ferritin light chain (Equus caballus) (UniProt P02791); assay: qHTS Validation Assay for Identification of Novel General Anesthetics (AID 2323); note: % is set by controls: 0 for no effect and ±100 for the full control effect
# Procedure, shortened: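 10 uM horse-spleen apoferritin + 1-AMA (50% saturated, PBS); cpd pin-transferred, 10 min RT. Ex 380/Em 535 nm endpoint. Activity normalized between free 1-AMA and 1-AMA/apoferritin; 4-parameter Hill fit of concentration-response.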
# [11] = target: ATP-dependent DNA helicase Q1 (Homo sapiens) (UniProt P46063); assay: qHTS Validation Assay for Inhibitors of RecQ-Like Dna Helicase 1 (RECQ1) (AID 2353);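 note: plate controls were DMSO vehicle for no effect and enzyme-free control for full effect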
# Procedure, shortened: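 RECQ1T1 50 nM; forked duplex (20 bp + 30-nt ss tails) 200 nM, ATP 2 mM final; pH 8.0, 2 mM MgCl2, 2.5 ug/ml poly(dI-dC); 15 min compound preincubation; discontinuous kinetic read over 2 h at RT.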
# [12] = Validation screen for small molecules that induce DNA re-replication in MCF 10A normal breast cells (AID 463097); note: potency is the fitted concentration of half-maximal effect; nearly all actives have a fitted effect of over 60% in size
# Procedure, shortened: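 250 MCF 10A cells/well; compound pin-transferred; 48 hr, 37 C, 5% CO2; Hoechst 40 min; imaged 405/500-530 nm. Hits = more high-intensity nuclei.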
# [13] = Quantitative high throughput screen for delayed death inhibitors of the malarial parasite plastid, 96 hour incubation (AID 488745); note: nearly all actives have a fitted effect of over 70% in size; note: potency is the fitted concentration of half-maximal effect
# Procedure, shortened: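 Readout is firefly luciferase luminescence from an integrated reporter in P. falciparum; lower signal marks inhibited growth. Cultures at 2% hematocrit and 0.1% parasitemia were treated with compound across two generations (96 h, 37 C, 5% CO2).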
# [14] = Quantitative high throughput screen for delayed death inhibitors of the malarial parasite plastid, 48 hour incubation (AID 488752); note: potency is the fitted concentration of half-maximal effect; nearly all actives have a fitted effect of over 65% in size
# Procedure, shortened: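 First, compound was pinned into RPMI 1640 medium containing 0.5% Albumax. Next, reporter-parasite-infected erythrocytes were added to 2% hematocrit and 0.1% parasitemia. After 48 h at 37 C under 5% CO2, luciferase detection reagent was added and luminescence read.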
# [15] = target: Transient receptor potential cation channel subfamily V member 1 (Homo sapiens) (UniProt Q8NER1); assay: HTS Assay for Compounds that Act as Enhancers of the Vanilloid Receptor 1 (AID 488979); note: 0% is about no effect
# Procedure, shortened: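 Calcium influx kinetics via Fluo-8 (480/520 nm) in TRPV1-expressing cells, 2000/well cultured overnight at 35.5C. Compound-alone read 3 min (agonist phase), followed by EC20 capsaicin challenge for 2 min (enhancer phase).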
# [16] = target: Thyrotropin receptor (Homo sapiens) (UniProt P16473); assay: qHTS Assay for Antagonists of the Thyroid Stimulating Hormone Receptor (AID 488980); note: 0% is about no effect
# Procedure, shortened: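 TSHR-HEK293 cells; 70 uM RO 20-1724 PDE inhibitor; compound + EC80 TSH (4 nM final); anti-cAMP cryptate antibody/cAMP-d2 in lysis buffer, 30 min RT; HTRF 665/620 nm read.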
# [17] = target: Thyrotropin-releasing hormone receptor (Homo sapiens) (UniProt P34981); assay: qHTS for Small Molecule Agonists and Allosteric Enhancers of Human TRH Receptor: Validation Screen for Agonists (AID 493127;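 active = calcium activation more than 3 SD above the typical response in the agonist read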;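 note: intracellular calcium rise by fluo-8 fluorescence before TRH EC20 addition; 0% is about no effect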); settings: TRH receptor agonist cell assay; at 2 µM; stronger effect = higher value
# Procedure, shortened: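 Compounds are added by online pintool to dye-loaded TRHR cells while fluorescence is recorded every second. A rise in calcium signal during the agonist read marks activation; a later 10 nM TRH addition (EC20) serves the separate enhancer mode.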
# [18] = target: Galactokinase (Homo sapiens) (UniProt P51570); assay: qHTS Validation Assay for Inhibitors of Human Galactokinase (GALK) (AID 493189); note: 0% is about no effect
# Procedure, shortened: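 Luminescence from leftover ATP (Kinase-Glo Plus, 10 min) served as read-out after a 1 h room-temperature reaction of 5 nM GALK, 100 uM galactose and 35 uM ATP at pH8.0.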
# [19] = target: Voltage-gated inwardly rectifying potassium channel KCNH2 (Homo sapiens) (UniProt Q12809); assay: qHTS Assay for Small Molecule Inhibitors of the Human hERG Channel Activity (AID 588834);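 note: potency is the fitted concentration of half-maximal effect; lower thallium flux fluorescence means stronger hERG block; nearly all actives have a fitted effect of over 50% in size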
# Procedure, shortened: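 Thallium-flux (FluxOR) read-out on FDSS: fluorescence read 10 s before and 2 min after stimulation buffer. hERG-BacMam-transduced U2OS cells, compound exposure about 10 min. AC50 by standard Hill equation.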
# [20] = target: Catechol O-methyltransferase (Homo sapiens) (UniProt P21964); assay: Confirmatory Screen for Target Class Profiling of Small Molecule Inhibitors of Methyltransferases (AID 1745852); settings: MTase-Glo luminescence, SAH detection, recombinant enzyme; measured here: COMT max response; stronger effect = lower value; for activity change, negative = inhibition: % is set by controls: 0 for no effect and ±100 for the full control effect
# [21] = target: Guanidinoacetate N-methyltransferase (Homo sapiens) (UniProt Q14353); assay: as above; settings: activity change, negative = inhibition: at 57.3 µM (top of the series) unless noted
# [22] = target: Nicotinamide N-methyltransferase (Homo sapiens) (UniProt P40261); assay: as above; settings: MTase-Glo luminescence, SAH detection, recombinant enzyme; measured here: NNMT max response; stronger effect = lower value
# [23] = target: Phenylethanolamine N-methyltransferase (Homo sapiens) (UniProt P11086); assay: as above; settings: MTase-Glo luminescence, SAH detection, recombinant enzyme; measured here: PNMT max response; stronger effect = lower value
# [24] = target: Endonuclease 4 (Escherichia coli (strain K12)) (UniProt P0A6C1); assay: Counterscreen for APE1 Inhibitors: qHTS Validation Assay for Inhibitors of Endonuclease IV (AID 1708); note: % is set by controls: 0 for no effect and ±100 for the full control effect
# Procedure, shortened: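 Incision of a double-stranded 50 nM TAMRA/BHQ-2 abasic substrate was followed kinetically (525/598 nm, reads every 60 s) after 15 min enzyme–compound preincubation with 2 nM EndoIV in pH 7.5 Tris buffer with MgCl2, DTT and Tween-20; concentration-response format.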
# [25] = Validation screen for small molecules that induce DNA re-replication in SW480 colon adenocarcinoma cells (AID 504364); note: 0% is about no effect
# Procedure, shortened: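 Image-based qHTS: compounds were incubated with SW480 cells for 48 hr, nuclei stained with Hoechst, and per-nucleus fluorescence intensity scanned to flag cells with excess DNA content.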
# Nicotinamide N-methyltransferase (Homo sapiens), sequence (P40261 whole entry, looked up): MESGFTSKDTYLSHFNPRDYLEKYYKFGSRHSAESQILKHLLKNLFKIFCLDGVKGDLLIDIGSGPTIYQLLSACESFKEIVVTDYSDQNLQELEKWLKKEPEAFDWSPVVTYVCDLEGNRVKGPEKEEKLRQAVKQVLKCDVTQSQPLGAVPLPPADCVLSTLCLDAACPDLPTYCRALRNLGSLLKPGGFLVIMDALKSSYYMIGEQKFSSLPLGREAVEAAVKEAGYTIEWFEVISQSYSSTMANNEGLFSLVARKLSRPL
# Phenylethanolamine N-methyltransferase (Homo sapiens), sequence (P11086 whole entry, looked up): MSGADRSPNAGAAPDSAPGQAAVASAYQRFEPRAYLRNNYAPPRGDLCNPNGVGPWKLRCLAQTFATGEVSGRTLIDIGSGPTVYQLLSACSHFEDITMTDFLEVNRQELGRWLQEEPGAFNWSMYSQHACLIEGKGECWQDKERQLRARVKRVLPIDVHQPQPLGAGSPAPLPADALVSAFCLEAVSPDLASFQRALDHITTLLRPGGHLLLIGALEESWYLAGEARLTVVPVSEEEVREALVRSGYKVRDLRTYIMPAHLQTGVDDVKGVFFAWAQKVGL
# Catechol O-methyltransferase (Homo sapiens), sequence (P21964 whole entry, looked up): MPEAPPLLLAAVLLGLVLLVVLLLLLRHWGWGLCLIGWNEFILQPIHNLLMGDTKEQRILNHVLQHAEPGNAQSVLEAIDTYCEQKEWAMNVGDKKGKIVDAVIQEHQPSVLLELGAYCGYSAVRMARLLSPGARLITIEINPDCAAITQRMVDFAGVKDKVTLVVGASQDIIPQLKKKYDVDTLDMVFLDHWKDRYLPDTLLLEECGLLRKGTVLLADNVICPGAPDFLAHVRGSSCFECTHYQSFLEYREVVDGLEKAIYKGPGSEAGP
# Thyrotropin receptor (Homo sapiens), sequence (P16473 whole entry, looked up): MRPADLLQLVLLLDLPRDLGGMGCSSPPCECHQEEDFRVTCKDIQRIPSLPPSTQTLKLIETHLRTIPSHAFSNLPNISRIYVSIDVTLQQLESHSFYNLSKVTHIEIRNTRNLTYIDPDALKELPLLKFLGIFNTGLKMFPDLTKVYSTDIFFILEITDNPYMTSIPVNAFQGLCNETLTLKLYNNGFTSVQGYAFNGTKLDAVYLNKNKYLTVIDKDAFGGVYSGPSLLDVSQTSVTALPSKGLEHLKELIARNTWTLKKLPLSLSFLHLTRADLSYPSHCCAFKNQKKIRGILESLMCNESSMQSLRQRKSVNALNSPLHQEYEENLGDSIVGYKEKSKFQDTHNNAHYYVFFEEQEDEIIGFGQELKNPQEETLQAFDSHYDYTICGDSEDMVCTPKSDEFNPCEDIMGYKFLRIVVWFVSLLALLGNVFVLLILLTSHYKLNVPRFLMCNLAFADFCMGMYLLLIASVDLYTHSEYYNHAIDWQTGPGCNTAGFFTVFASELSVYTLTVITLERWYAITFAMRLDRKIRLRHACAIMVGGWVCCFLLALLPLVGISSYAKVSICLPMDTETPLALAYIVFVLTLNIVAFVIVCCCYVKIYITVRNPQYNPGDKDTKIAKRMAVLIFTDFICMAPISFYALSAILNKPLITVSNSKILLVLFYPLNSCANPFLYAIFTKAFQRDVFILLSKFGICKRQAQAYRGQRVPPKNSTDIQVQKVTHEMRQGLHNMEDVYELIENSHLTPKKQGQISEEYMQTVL
# Transient receptor potential cation channel subfamily V member 1 (Homo sapiens), sequence (Q8NER1 whole entry, looked up): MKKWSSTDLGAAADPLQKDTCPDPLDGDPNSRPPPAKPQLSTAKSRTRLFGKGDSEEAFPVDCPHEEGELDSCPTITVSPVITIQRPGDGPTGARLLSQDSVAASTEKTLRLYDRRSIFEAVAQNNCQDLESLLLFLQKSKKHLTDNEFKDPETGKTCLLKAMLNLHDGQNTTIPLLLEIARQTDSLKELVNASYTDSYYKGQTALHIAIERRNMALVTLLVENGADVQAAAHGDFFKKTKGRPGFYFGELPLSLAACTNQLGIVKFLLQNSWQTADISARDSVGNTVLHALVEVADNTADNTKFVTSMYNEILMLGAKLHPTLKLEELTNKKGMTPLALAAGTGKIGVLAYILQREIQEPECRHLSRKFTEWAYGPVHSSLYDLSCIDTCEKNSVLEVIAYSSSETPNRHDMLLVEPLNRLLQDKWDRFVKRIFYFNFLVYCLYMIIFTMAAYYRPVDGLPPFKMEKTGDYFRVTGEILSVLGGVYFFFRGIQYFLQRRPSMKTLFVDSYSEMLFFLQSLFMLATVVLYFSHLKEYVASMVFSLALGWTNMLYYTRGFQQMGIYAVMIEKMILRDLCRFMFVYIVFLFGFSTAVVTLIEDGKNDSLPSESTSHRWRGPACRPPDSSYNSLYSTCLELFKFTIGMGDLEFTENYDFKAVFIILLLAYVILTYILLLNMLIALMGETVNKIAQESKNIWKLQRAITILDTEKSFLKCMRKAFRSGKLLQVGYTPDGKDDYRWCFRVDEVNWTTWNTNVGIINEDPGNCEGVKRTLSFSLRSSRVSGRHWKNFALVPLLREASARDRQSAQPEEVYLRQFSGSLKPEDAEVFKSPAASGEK
# DNA repair nuclease/redox regulator APEX1 (Homo sapiens), sequence (P27695 whole entry, looked up): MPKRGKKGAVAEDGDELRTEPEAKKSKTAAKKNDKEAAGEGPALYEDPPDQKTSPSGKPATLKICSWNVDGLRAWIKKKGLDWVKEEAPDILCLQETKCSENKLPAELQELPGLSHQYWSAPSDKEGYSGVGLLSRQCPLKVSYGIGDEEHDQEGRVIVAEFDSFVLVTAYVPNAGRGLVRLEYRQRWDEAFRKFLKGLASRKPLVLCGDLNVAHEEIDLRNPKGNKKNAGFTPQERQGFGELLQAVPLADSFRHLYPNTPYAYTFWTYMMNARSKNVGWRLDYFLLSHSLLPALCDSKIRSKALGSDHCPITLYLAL
# Galactokinase (Homo sapiens), sequence (P51570 whole entry, looked up): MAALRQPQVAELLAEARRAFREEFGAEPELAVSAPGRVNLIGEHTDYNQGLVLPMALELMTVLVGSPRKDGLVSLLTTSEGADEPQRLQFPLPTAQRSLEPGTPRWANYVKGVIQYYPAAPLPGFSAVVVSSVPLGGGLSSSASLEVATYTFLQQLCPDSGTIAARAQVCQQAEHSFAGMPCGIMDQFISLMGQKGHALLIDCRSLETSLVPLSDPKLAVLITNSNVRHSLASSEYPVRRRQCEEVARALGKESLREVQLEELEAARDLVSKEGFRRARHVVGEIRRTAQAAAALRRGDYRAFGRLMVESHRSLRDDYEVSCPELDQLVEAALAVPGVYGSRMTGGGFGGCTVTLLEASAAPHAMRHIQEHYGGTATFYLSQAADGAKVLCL
# ATP-dependent DNA helicase Q1 (Homo sapiens), sequence (P46063 whole entry, looked up): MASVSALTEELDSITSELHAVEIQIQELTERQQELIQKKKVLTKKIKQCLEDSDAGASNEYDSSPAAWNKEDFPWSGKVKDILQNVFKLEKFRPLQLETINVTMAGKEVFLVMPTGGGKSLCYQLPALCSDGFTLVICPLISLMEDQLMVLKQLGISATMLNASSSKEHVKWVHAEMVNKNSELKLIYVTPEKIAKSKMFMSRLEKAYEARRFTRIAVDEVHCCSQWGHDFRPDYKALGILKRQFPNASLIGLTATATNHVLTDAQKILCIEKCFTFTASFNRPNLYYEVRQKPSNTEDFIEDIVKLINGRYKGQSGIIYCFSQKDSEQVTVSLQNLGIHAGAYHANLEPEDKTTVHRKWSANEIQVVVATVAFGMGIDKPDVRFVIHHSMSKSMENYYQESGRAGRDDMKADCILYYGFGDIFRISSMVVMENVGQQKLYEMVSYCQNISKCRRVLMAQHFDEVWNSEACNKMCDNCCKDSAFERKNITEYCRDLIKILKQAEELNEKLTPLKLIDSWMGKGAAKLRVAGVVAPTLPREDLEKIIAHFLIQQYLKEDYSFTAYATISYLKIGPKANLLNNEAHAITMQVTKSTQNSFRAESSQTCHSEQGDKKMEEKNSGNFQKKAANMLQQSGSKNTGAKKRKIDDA
# Thyrotropin-releasing hormone receptor (Homo sapiens), sequence (P34981 whole entry, looked up): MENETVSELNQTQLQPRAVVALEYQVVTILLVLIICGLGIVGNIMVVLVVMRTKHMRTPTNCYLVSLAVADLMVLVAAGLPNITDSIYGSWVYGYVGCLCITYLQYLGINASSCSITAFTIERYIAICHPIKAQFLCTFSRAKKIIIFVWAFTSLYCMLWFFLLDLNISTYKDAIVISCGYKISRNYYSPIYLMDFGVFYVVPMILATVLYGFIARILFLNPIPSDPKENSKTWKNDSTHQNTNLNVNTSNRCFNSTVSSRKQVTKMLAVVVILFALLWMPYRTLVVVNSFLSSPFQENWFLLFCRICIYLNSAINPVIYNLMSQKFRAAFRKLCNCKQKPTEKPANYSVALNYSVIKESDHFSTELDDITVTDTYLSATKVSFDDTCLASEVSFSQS
# Ferritin light chain (Equus caballus), sequence (P02791 2-175 limits assumed): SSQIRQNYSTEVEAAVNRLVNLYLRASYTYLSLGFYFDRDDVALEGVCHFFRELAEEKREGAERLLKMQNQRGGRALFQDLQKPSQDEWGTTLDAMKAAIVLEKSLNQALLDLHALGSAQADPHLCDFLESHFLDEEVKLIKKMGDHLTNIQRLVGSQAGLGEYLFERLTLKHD
compound,measurement,setting,value
Cc1c(C)c2c(c(C)c1O)CCC(C)(CN1CCN(c3cc(N4CCCC4)nc(N4CCCC4)n3)CC1)O2 (configuration not stated),Potency,[1],inactive
same,outcome,[2],inactive
same,Potency,[3],0.562 µM (active)
same,Potency,[4],0.501 µM (active)
same,Potency,[5],0.891 µM (active)
same,Potency,[6],0.501 µM (active)
same,Potency,[7],1.26 µM (active)
same,Potency,[8],0.355 µM (active)
same,Potency,[9],0.891 µM (active)
same,outcome,[10],inactive
same,outcome,[11],inactive
same,Potency,[12],4.47 µM (active)
same,Potency,[13],1.65 µM (active)
same,Potency,[14],1.85 µM (active)
same,outcome,[15],inactive
same,outcome,[16],inactive
same,activation,[17],-7.62% (inactive)
same,outcome,[18],inactive
same,Potency,[19],7.08 µM (active)
CC(C)CCn1c(=O)c2ccccc2n2c(CCC(=O)N3CCN(Cc4ccccc4)CC3)nnc12,activity,[20],3.34%
same,"activity change, negative = inhibition",[21],0%
same,activity,[22],-63.2%
same,activity,[23],-0.865%
COc1cccc(-c2ccccc2NC(=O)C2CCN(CC=C(C)C)CC2)c1,activity,[20],0.831%
same,"activity change, negative = inhibition",[21],3.69%
same,activity,[22],-3.23%
same,activity,[23],-3%
O=C(NCCCN1CCc2ccccc2C1)C1CCc2ncc(-c3ccc(F)cc3)n2C1 (configuration not stated),activity,[20],-4.39%
same,"activity change, negative = inhibition",[21],-6.35%
same,activity,[22],3.39%
same,activity,[23],-4.05%
CC(=O)O[C@]1(C(C)=O)CC[C@H]2C3C=C(Cl)C4=CC(=O)[C@@H]5C[C@H]5[C@]4(C)C3CC[C@@]21C (some centres not stated),Potency,[1],inactive
same,Potency,[24],inactive
same,Potency,[3],12.6 µM (active)
same,Potency,[4],10 µM (active)
same,Potency,[5],8.91 µM (active)
same,Potency,[6],14.1 µM (active)
same,Potency,[8],8.91 µM (active)
same,Potency,[9],12.6 µM (active)
same,outcome,[11],inactive
same,Potency,[13],inactive
same,Potency,[14],9.28 µM (active)
same,outcome,[15],inactive
same,outcome,[16],inactive
same,outcome,[18],inactive
same,Potency,[25],inactive
CCCn1c(C)cnc1CC1CCN(C(=O)NCc2ccc(OC)cc2)C1 (configuration not stated),activity,[20],-4.22%
same,"activity change, negative = inhibition",[21],6.2%
same,activity,[22],-3.34%
same,activity,[23],-1.44%
Cc1ccc(-c2ccc(N)nc2)c2cccnc12,activity,[20],-62.1%
same,"activity change, negative = inhibition",[21],1.37%
same,activity,[22],-2.78%
same,activity,[23],1.29%
c1ccc(CN2CCNc3cnc(Nc4ccc(N5CCOCC5)cc4)cc3C2)cc1,activity,[20],-14.6%
same,"activity change, negative = inhibition",[21],-9.27% [at 85.7 µM]
same,activity,[22],-15%
same,activity,[23],-10.3%
CCC1CCCCN1CCCNC(=O)Cn1ccc2cc(S(=O)(=O)N3CCCCC3)ccc21 (configuration not stated),activity,[20],1.17%
same,"activity change, negative = inhibition",[21],0%
same,activity,[22],-2.34%
same,activity,[23],-1.74%
